Data reported in PubChem BioAssay.
Values without a mark were called inactive.

Assay: A549 lung cancer cell viability effects, profiling panel, resazurin fluorescence, 24 h, PK04 Diversity Set (AID 1171); further: test concentration not given here
Conditions: higher = more signal, called active from +8 up or from −8 down

| Compound | z-score |
| --- | --- |
| COCC(=C=CC[C@@H](O)c1cccc(OCCO)c1)C[C@@H](O)c1ccccn1 | 0.391 |
| C[C@@]1([C@@H](NC(=O)c2ccc(-c3ccccc3)cc2)c2ccc(Cl)cc2)C[C@H]1C1CCCCC1 | 0.602 |
| CCc1cccc(NC(=O)O[C@H]2[C@H](OC(=O)Nc3ccccc3-c3ccccc3)[C@@H](OC(=O)Nc3ccccc3-c3ccccc3)[C@@H](OC)O[C@@H]2CO)c1 | -6.15 |
| C=C[C@H](CO[Si](CC)(CC)CC)N(Cc1ccc(OC(C)=O)c(OC)c1)S(=O)(=O)c1ccc(Br)cc1 | -0.18 |
| C[C@H]1NC(=O)[C@@]23C(=O)N[C@@H](Cc4ccccc4)C2[C@H](C)[C@@]2(C)O[C@H]2C3/C=C/C/C=C\CNC(=O)[C@@H]2CCCN2C1=O (some centres undefined) | 0.437 |
| CCS[C@H]1[C@@H](C(=O)O)[C@H](c2ccc(C)cc2)N(S(=O)(=O)c2ccc(C)cc2)[C@@H]1CC | -0.545 |
| COCCOC(=O)N1C(=O)[C@@]2(c3ccccc31)[C@H](C(=O)N1CCc3cc(OC)c(OC)cc3C1)[C@H]1C(=O)O[C@H](c3ccccc3)[C@H](c3ccccc3)N1[C@@H]2c1ccc(OCCO)cc1 | 0.779 |
| [N-]=[N+]=Nc1ccccc1[C@H]1OC(c2ccc(OCCCO)cc2)=N[C@@]1(CCS(=O)(=O)c1ccccc1)C(=O)NCC(O)CO (some centres undefined) | 0.859 |
| [N-]=[N+]=NCc1ccccc1[C@@H]1OC(c2ccc(OCCCO)cc2)=N[C@]1(Cc1ccccc1)C(N)=O | 0.479 |
